An excerpt weighted towards active compounds, which were near 0.3% of everything screened.
mcGAS inh: blocks mouse cGAS activity | recombinant cGAS, Kinase-Glo ATP depletion luminescence | inhibition, % at 12.5 µM | actives 0.15% (n = 160,000);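 note: 0% = negative control wells and 100% = reference inhibitor with no enzyme activity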
NPYLR7 ag: activates Aedes aegypti NPYLR7 receptor; actives 0.15% (n = 270,000); AID 1259423; activation, % at 10 µM; HEK293T NPYLR7/Galpha15, GCaMP6s calcium fluorescence; in the data active = activation above about 40%;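 note: 0% = vehicle and 100% = reference agonist at the receptor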
hcGAS inh: blocks human cGAS activity; Q8N884; recombinant h-cGAS, ATP depletion, Kinase-Glo luminescence; inhibition, % at 12.5 µM; actives 0.081% (n = 290,000); AID 1259398;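 note: 0% = vehicle reaction and 100% = reaction without DNA for no activity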
* hit, by the source's call; · = no result given; ! = a repeat was not active. Cut-off read from the data, not from the text of the source, unless noted: active = inhibition above about 40%; inactive = the rest.

SMILES | mcGAS inh | NPYLR7 ag | hcGAS inh
O=C(Nc1ccccc1F)c1ccc2c(c1)S(=O)(=O)Nc1ncnn1-2 | -8 | -8 | -1
CCOCCCN1COc2ccc3c(c2C1)O/C(=C\c1ccc(OC)cc1)C3=O | -8 | 42 | -6
O=C1c2cccc3c(NCC(O)CCl)ccc(c23)C(=O)N1c1ccccc1 (configuration not stated) | -4 | 94*! | -5
COc1cc(C)c(CN2CCN(Cc3nc4cc(Cl)ccc4c(=O)[nH]3)CC2)cc1OC | · | 5 | 0
CCCCCn1c(=O)c2c(nc3n2CCN3c2ccccc2)n(C)c1=O | · | 4 | -5
Cc1nc2ccc(N)cc2s1 | 1 | 1 | 5
C=C1C(C)=Nc2c(OC(C)C)nc(N)nc2N1C | · | -2 | -10
COc1cc([N+](=O)[O-])ccc1NC(=O)CCl | 70* | -4 | 1
CCOC(=O)C1CCCN(C(=O)c2nn(-c3cccc(OC)c3)c(=O)n(Cc3ccc(F)cc3)c2=O)C1 (configuration not stated) | 0 | -6 | 4
CCOC(=O)c1ccccc1N1C(=O)/C(=C\c2ccncc2)N(C)C1=S | -3 | -4 | -6
CC(=Cc1ccccc1)/C=N\NC(=O)c1cc(C(C)C)[nH]n1 | -8 | 1 | -7
CC(C)CNC(=O)CN(C)C(=O)c1csc(Nc2cc(Cl)ccc2Cl)n1 | · | 3 | 166*
CCC(=O)Nc1sc2c(c1-c1nc3ccccc3s1)CCN(CC)C2 | 100* | 28 | 73*
O=C(CSc1nnc(-c2ccc(Cl)cc2)n1-c1ccccc1)N/N=C\c1cccc(Br)c1 | -6 | 11 | -5
O=C1CCN(C(=O)c2coc(COc3cccc(F)c3)n2)CCN1 | · | 4 | -4
Oc1ccccc1C1=NNC2(CC3CC2C2CCCC32)S1 (configuration not stated) | · | -8 | 78*
CCC1(O)CC(OC2CC(N(C)C)C(OC3CC(O)C(OC4CCC(=O)C(C)O4)C(C)O3)C(C)O2)c2c(cc3c(c2O)C(=O)c2c(O)cccc2C3=O)C1C(=O)OC (configuration not stated) | · | -10 | 79*
C=C(Br)CN(C)CCCNC(C)=O | · | 0 | -5
CC(CCc1ccc(O)cc1)NC1CCN(S(C)(=O)=O)CC1 (configuration not stated) | · | -2 | 2
COc1ccc(CCNC(=O)Cc2csc(SCc3ccc(C)cc3)n2)cc1 | -1 | · | -1
O=C(NCC1CCCCC1)C(C1CCCC1)N1CCN(C(=O)C2CC2)CC1 (configuration not stated) | -2 | -6 | 1
CCNC(=O)CNc1cccc(Cl)c1C | · | 1 | 1
O=C(Nc1ccc(Cl)cn1)c1ccc(Cn2cc(Br)c([N+](=O)[O-])n2)cc1 | · | 1 | 3
NC(=NC1C2CC3CC(C2)CC1C3)Nc1ccc(I)cc1 (configuration not stated) | · | 43* | -3
COc1ccc(NC(=O)c2c(C)cc(C)[nH]c2=O)c(Cl)c1 | · | 1 | -7
